Screens as filed in PubChem BioAssay.
Pf apPOL inh = Pf-apPOL DNA polymerase inhibition. Recombinant Pf-apPOL, molecular beacon fluorescence, 1.5 h. inhibition, % at 10 µM. hit rate 0.25% among 210,000
mHTT CaM bind = disrupts binding of mutant huntingtin to calmodulin; P42858; AlphaScreen His-mHTT/GST-CaM binding, luminescence; inhibition, % at 15 µM; hit rate 3.6% among 190,000; AID 1671202;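 note: 0% = both proteins with DMSO and 100% = one protein alone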
* = called active by the depositor; nt = not tested or not shown; ! = not confirmed by another sample. Rows were chosen to be rich in hits. Some 3.5% of all compounds tested hit in one or more screens of this group. Cut-off read from the data, not from the text of the source: active = inhibition above about 50%; inactive = the rest.

SMILES	Pf apPOL inh	mHTT CaM bind
Cc1nn(C2CCS(=O)(=O)C2)c(C)c1N1CCN(C(=O)c2cc3ccccc3[nH]2)CC1 (stereo unspecified)	-19	54*
C=CS(=O)(=O)N(Cc1ccccc1)[C@H](CO)CC(C)C	-6	-3
COc1ccc(CN(CCC2(C(C)C)CCOC(C)(C)C2)C(C)=O)cc1OC (stereo unspecified)	0	15
CC(C)n1c(=O)c(NCc2cccc(F)c2)nc2ccncc21	-22	-5
Cn1c(=O)n(Cc2cccc(C(F)(F)F)c2)c2cncnc21	-3	-5
CC1=NN(C)C(=O)C1=CN(C)C	8	nt
COc1ccc(C(Nc2cc(C)ccn2)c2ccc3cccnc3c2O)cc1OC (stereo unspecified)	3	100*
Cc1nc2nc(SCC(=O)N3CCCC3)nn2c(C)c1Cc1c(F)cccc1Cl	24	10
COc1ccc(S(=O)(=O)NC2CCC(NS(=O)(=O)c3ccc(OC)cc3)CC2)cc1 (stereo unspecified)	48	8
O=C1C(NS(=O)(=O)Cc2cc(F)cc(F)c2)CCN1c1ccccc1 (stereo unspecified)	-1	-3
Cc1cccc2nnc(N3CCC(C(=O)N4CCC(C)CC4)CC3)n12	-1	1
Cc1cc(C)cc(S(=O)(=O)NCCC2CCN(C(=O)c3ccccc3)CC2)c1	-5	27
O=C1OC(c2ccc([N+](=O)[O-])cc2Cl)=N/C1=C\c1cc(Br)cs1	2	0
CC(=O)C1=C(C)NC(SCC(=O)c2cccc([N+](=O)[O-])c2)=C(C#N)C1c1ccc(Cl)cc1 (stereo unspecified)	4	56*
O=C1C(Nc2ccccc2)=C(NS(=O)(=O)c2ccccc2)C(=O)c2ccccc21	0	16
CCCCN(CCCC)C(=O)NC1(C)CCS(=O)(=O)C1 (stereo unspecified)	-3	-4
O=C(Cc1nc(-c2ccccn2)n[nH]1)Nc1cccc(F)c1	-13	99*
O[C@H]1CN(CC2CCCCC2)[C@@H](c2ccc(Cl)cc2)C[C@@H]1n1cc(-c2ccc(F)cc2)nn1	2	16
COc1cc(O)c(C(CCN2CCN(c3ccccc3)CC2)c2ccc3c(c2)OCO3)c(OC)c1 (stereo unspecified)	-2	82*
O=C(c1ccccc1)c1cc(Cl)cc2c1NC(C(=O)O)C1CC=CC21 (stereo unspecified)	-1	6
CC1=C(C(=O)Nc2ccccn2)C(c2ccc(N(C)C)cc2)n2ncnc2N1 (stereo unspecified)	-3	4
CN(C)c1cccc(C(=O)N2CCN(c3cc(-c4cccnc4)[nH]n3)CC2)c1	-7	10
CCOc1cc(O)c(-c2n[nH]c(C)c2-c2ccc(F)cc2)cc1CC	-4	47
Cc1ccc(CNS(=O)(=O)c2ccc(-c3c(C)noc3C)cc2)o1	-1	-3
COc1cc(C2Oc3ccccc3C3CC(c4cccs4)=NN32)cc(OC)c1O (stereo unspecified)	8	47
SMILES	Pf apPOL inh	mHTT CaM bind
Cc1sc2cc(C(=O)N3CCOCC3)[nH]c2c1CN1CCCC1	-3	24
O=C(CN1CCC(c2nc(-c3ccccc3Cl)no2)CC1)Nc1ccccc1Cl	-6	-15
CC1(C)CC(=O)C2=C(C1)N=C1c3ccccc3C(=O)C1C2c1cc(Br)ccc1O (stereo unspecified)	-5	59*
CC(C)c1cc(C2CCCN2Cc2cn[nH]c2-c2ccccc2)on1 (stereo unspecified)	3	11
Cc1ccc(S(=O)(=O)CC(SC#N)c2ccccc2)cc1 (stereo unspecified)	-5	-12
COc1cccc(C2N(c3ccccn3)C(=O)C3CCCN32)c1OC (stereo unspecified)	-2	-3
CCOc1cc(/C=C(\C#N)c2[nH]nc(N)c2C#N)ccc1O	-6	73*
O=C(CCc1csc(NC(=O)c2ccc(F)cc2)n1)Nc1nc(-c2ccco2)cs1	10	58*
Cc1ccc(S(=O)(=O)CCc2nnc(NC(=O)c3ccco3)s2)cc1C	0	-2
Cc1ccc(NS(=O)(=O)c2ccccc2[N+](=O)[O-])cc1C	51*	12
NC(=O)c1c(N)sc2c1CCCCC2	-10	64*
Cc1ccnc(SCc2cc(=O)c(OC(=O)C(C)(C)Oc3ccc(Cl)cc3)co2)n1	2	99*
CCOC(=O)c1nnn(-c2nc(N3CCCC3)nc(N3CCCC3)n2)c1C	nt	-3
CCCOc1ccc(/C=C2/N=C(c3ccccc3F)OC2=O)cc1OC	-92	31
CC1C(=O)N(Cc2cn(CC3CCCCC3)nn2)CCS(=O)(=O)N1Cc1ccc(-c2ccc(F)cc2)cc1 (stereo unspecified)	5	58*
O=C1Nc2ccc(Br)cc2/C1=C/c1ccccc1	-6	48
NS(=O)(=O)c1ccc2c(c1)C1C=CCC1C(c1cccc3ccccc13)N2 (stereo unspecified)	nt	94*
CC(Oc1ccc2c(c1)OCO2)C(=O)N1CCN(c2ccc(-c3ccco3)nn2)CC1 (stereo unspecified)	15	35
COc1cccc(CNc2cccc(F)c2)c1	-14	-34
Cc1ccc(S(=O)(=O)N=C2C=C(Nc3cccc(C)c3)C(=O)c3ccccc32)cc1	-2	82*
CCC(C)Nc1nc(-c2cc(OC)c(OC)c(OC)c2)nc2ccccc12 (stereo unspecified)	51*	-4
COc1ccc(/C=C/c2ccccc2)cc1[C@H]1[C@@H]2C=CCC[C@@]2(C)C(=O)N1Cc1ccccc1	-7	35
Cc1ccc(C)c(N2CCN(C(=O)C3CCN(c4ccncc4)CC3)CC2)c1	-3	0
c1ccc(NC(c2ccccc2)c2ccncc2)cc1 (stereo unspecified)	-2	5
Cc1ccc(NC(=O)c2cc(S(=O)(=O)NC3CCCCC3)ccc2F)cc1Cl	-8	5
SMILES	Pf apPOL inh	mHTT CaM bind
CC(=O)Nc1ccc(Nc2cc(C(C)C)c(O)c(C(C)C)c2)cc1	3	74*
O=C(Nc1nc2c(s1)CCC2)C1CCCN1S(=O)(=O)c1ccc(F)cc1 (stereo unspecified)	0	3
COc1cc(O)c(C(CC(=O)N2CCCC2)c2ccc3c(c2)OCO3)c(OC)c1 (stereo unspecified)	0	13
Cc1ccc(C2CC(C(F)(F)F)n3ncc(C(=O)Nc4ccccc4C)c3N2)cc1 (stereo unspecified)	0	18
COc1cc(OC)cc(-c2nc3n(n2)C(c2ccccc2)C2=C(CCCC2=O)N3)c1 (stereo unspecified)	2	23
COc1ccccc1C=C1Oc2c(ccc3c2CN(Cc2ccncc2)CO3)C1=O	-30	5
Cc1ccnc(N2CCC(C(=O)N3CCN(c4cc(Cl)ccc4C)CC3)CC2)n1	-2	88*
COc1ccc(C(CCN2CCN(c3ccccc3)CC2)c2c(OC)cc(OC)c3c(-c4ccccc4)cc(=O)oc23)cc1 (stereo unspecified)	-1	30
Oc1ccc(Cl)c(C(Nc2ccccn2)c2ccc3cccnc3c2O)c1 (stereo unspecified)	0	100*
COc1cc(/C=C2/C(=O)N(c3cccc(Cl)c3)N=C2C)c([N+](=O)[O-])cc1OC	1	62*
CCN(CC)c1ccc(C2Nc3ccc4ncccc4c3C3=C2C(=O)CC(C)(C)C3)cc1 (stereo unspecified)	0	62*
Cc1cccnc1N(C(=O)c1ccccc1F)C(=O)c1ccccc1F	0	5
C=CCc1cc(OC)ccc1OCC(O)CN1CCN(c2ccc(OC)cc2)CC1 (stereo unspecified)	-3	50*!
Cc1ccc(-c2csc(Nc3ccc(C(=O)O)cc3)n2)cc1C	-5	18
COc1nn(C)cc1C(=O)N1CCCC(C(=O)NCCC2=CCCCC2)C1 (stereo unspecified)	-3	-10
COc1cccc(CNc2ccc3c(c2)CCC3)c1	2	67*
Cc1cccc2nc(CSc3n[nH]c(N)n3)cc(=O)n12	52*	2
O=C(Cc1ccccc1F)N1CCCC(COc2ccc(C(=O)N3CCCCC3)cc2)C1 (stereo unspecified)	-1	5
CCC(CC)C(=O)N1CCc2c(c(C(=O)NCc3ccc(Cl)cc3)nn2C)C1	-2	71*
O=C(Oc1ccc(Cl)cc1Cl)c1csc(-c2ccc3nonc3c2)n1	1	nt
COc1ccc(N2CCC(CNS(=O)(=O)c3cccc(Cl)c3)C2)cc1 (stereo unspecified)	2	84*
O=C(Cc1cccc(C(F)(F)F)c1)Nc1cccn2cnnc12	-4	-5
COc1ccc(-c2csc(NC(=O)c3ccc(Br)s3)n2)cc1OC	64*!	69*!
CN(CC(=O)Nc1ccc(F)c(Cl)c1)S(=O)(=O)c1ccc2[nH]c3c(c2c1)CCCC3	-7	66*
O=C(NC12CC3CC(CC(C3)C1)C2)c1cnn2c1NC(c1ccccc1)CC2C(F)(F)F (stereo unspecified)	-7	-2
